Shn3 3UTR inh: reduction of Shn3 3'UTR firefly luciferase signal, primary screen, Schnurri-3 inhibitor project, cell-based, Clone20 osteoblasts, set 2; AID 588674, 2011; hit rate 0.52% among 360,000; Clone20 osteoblast Shn3 3'UTR firefly luciferase, 24 h; inhibition, % at 12.5 µM;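 active means mean inhibition of at least 75% with every replicate also reaching 75%; inconclusive means mean inhibition at least 75% but some replicate below; inactive means mean inhibition below 75%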;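 further: 0% = median of neutral control wells and 100% = pilot-screen positive control compound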
PAX8 inh HTS: inhibitors of PAX8-driven TPO luciferase reporter, primary screen, RMG-I cells, single concentration; SteadyGlo, 24 h; hit rate 1.2% among 360,000; inhibition, % at 12.6 µM;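 active means mean replicate inhibition at least 60% with every replicate also reaching 60%; inconclusive means only one of the two criteria is met; inactive means mean below 60% and not all replicates reaching 60%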;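 further: luciferase light reporting Pax8 driven TPO promoter activity; plate controls were median of neutral control wells for no effect and mitoxantrone controls for full effect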
Glyco luc inh: increase of ERlucT glycosylation luciferase signal, primary screen, N-linked glycosylation inhibitor project, D54 ERlucT cells, luminescence, set 2. D54 ERlucT glycosylation luciferase reporter, 24 h; percent of 100 nM tunicamycin response. reporter increase, % at 12.5 µM. hit rate 0.23% among 360,000. AID 588692, 2011;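 active means mean luciferase reporter signal, scaled so untreated is 0 and the glycosylation-blocking control 100, at or above a set limit in every replicate; inconclusive means mean reaches the limit but not every replicate does; inactive means mean below the limit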;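 further: luciferase carries N-glycosylation sites so blocking glycosylation raises the light; 0% = median of neutral control wells and 100% = median of 100 nM tunicamycin wells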
HIV Env fusion: inhibitors of HIV-1 Env-driven cell-cell fusion, primary screen, HeLa-JRFL effector, CEM21 target cells, luciferase | inhibition, % at 12.3 µM | hit rate 1.1% among 360,000;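 active means mean replicate inhibition score of at least 50 and every replicate individually at or above 50; inconclusive means only one of the two criteria met; inactive means mean below 50 and not all replicates reaching 50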;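 further: 0% = plate neutral controls and 100% = maraviroc near 300 nM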
NSD2 inh: NSD2 histone methyltransferase inhibitors, primary screen, biochemical, AlphaScreen, single concentration, set 2. NSD2 peptide methylation, 120 min. inhibition, % at 12.5 µM. hit rate 0.54% among 310,000. AID 743445, 2014; in the data active means inhibition above about 50%
Target sequence (O96028 whole entry, looked up): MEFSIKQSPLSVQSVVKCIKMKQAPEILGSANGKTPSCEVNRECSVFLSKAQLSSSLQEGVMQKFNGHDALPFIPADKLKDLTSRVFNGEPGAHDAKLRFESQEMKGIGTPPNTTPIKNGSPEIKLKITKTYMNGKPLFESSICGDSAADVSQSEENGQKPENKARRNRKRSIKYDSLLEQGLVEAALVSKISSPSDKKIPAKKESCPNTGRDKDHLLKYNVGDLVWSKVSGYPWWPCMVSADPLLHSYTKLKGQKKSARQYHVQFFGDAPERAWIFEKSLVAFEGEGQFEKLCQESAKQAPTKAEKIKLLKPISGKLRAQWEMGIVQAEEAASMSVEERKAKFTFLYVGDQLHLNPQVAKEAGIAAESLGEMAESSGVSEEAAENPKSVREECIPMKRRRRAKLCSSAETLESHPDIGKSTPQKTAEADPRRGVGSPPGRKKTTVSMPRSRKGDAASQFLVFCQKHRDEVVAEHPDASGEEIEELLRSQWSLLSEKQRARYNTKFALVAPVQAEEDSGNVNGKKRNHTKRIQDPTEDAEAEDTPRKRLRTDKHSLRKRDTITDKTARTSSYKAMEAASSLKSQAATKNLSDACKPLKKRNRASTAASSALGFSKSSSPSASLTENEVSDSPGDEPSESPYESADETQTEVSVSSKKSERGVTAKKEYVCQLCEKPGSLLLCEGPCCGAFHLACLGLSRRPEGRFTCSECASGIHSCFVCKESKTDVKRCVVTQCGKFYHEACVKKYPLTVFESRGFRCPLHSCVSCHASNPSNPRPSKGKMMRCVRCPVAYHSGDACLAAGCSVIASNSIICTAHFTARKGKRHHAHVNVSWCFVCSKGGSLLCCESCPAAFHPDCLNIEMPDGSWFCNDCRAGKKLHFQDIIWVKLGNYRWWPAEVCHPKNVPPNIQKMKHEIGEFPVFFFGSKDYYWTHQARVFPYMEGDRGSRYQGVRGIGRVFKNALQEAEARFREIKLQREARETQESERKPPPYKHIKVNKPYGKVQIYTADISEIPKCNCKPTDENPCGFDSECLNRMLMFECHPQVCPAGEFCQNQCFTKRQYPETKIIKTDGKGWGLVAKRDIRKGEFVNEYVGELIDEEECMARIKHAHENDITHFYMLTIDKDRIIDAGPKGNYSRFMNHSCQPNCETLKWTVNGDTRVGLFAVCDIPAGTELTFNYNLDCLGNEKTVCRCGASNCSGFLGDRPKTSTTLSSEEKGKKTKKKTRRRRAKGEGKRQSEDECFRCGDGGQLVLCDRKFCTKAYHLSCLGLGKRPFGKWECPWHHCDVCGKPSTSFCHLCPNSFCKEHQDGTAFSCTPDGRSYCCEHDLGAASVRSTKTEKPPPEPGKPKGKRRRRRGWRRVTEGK
LMP1 NFkB inh: EBV LMP1-driven NF-kappaB luciferase reporter inhibitors, primary screen, cell-based, luminescence, single point; LMP1-induced NF-kappaB luciferase reporter cells; inhibition, % at 12.5 µM; hit rate 0.69% among 350,000; in the data active means inhibition above about 41%; inconclusive means no clear call, values can overlap the other calls;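 further: 0% = neutral control wells and 100% = reference inhibitor control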
Starred values were filed as active, the others as inactive; ? = inconclusive; . = no result given; ! = not active in a repeat; [ ] = another dose, or the depositor's remark. Rows were chosen to be rich in hits. Some 2.8% of all compounds tested hit in one or more screens of this group.

SMILES	Shn3 3UTR inh	PAX8 inh HTS	Glyco luc inh	HIV Env fusion	NSD2 inh	LMP1 NFkB inh
O=C(CN1CCN(c2nc(-c3ccc(Cl)cc3)cs2)CC1)NCc1ccco1	19	.	1	60*	2	8
CN(C)c1ccc(/C=C(\C#N)c2ccccn2)cc1	45	26	-19	-192	-4	60*
C[C@]12CCC(=O)C=C1CCC1C2CC[C@@]2(C)C1CCC21OCCO1 (stereo partly drawn)	60	21	-3	-54	18	4
Cn1cccc1-c1cc(C(=O)N/N=C/c2cc(Br)ccc2O)[nH]n1	80	74*	-7	-3	-1	33
Cc1ccc(S(=O)(=O)N2CCN(S(=O)(=O)c3ccc(C)cc3)C2c2ccccc2)cc1	19	.	-5	105*	-4	-1
Cc1ccc(S(=O)(=O)Nc2ccc3c(c2)CC(=O)N([C@@H](C)CO)C[C@@H](C)[C@H](CN(C)S(=O)(=O)c2cn(C)cn2)O3)cc1	.	-7	.	5[16.7 µM]	.	.
CCn1c(SCC(=O)Nc2ccc(C(C)=O)cc2)nc2c([nH]c3ccccc32)c1=O	45	23	92*	-39	-1	-8
O=S(=O)(c1ccccc1F)N1CC[C@@H]2[C@H]1c1cc(-c3cccc(F)c3)ccc1N[C@@H]2CO	.	100*	.	.	.	.
Cc1ccc(N2CN(Cc3cccnc3)CNC2=S)c(C)c1	-2	3	0	21	-3	-1
O=C(C[C@@H]1CC[C@H](NC(=O)Nc2ccccc2F)[C@@H](CO)O1)NCc1ccc(-c2ccccc2)cc1	.	8	.	.	.	.
Cc1cc(Cl)n2nc(C)c(-c3ccc(Cl)cc3)c2n1	38	81*	1	-8	-3	0
COc1ccc(NC(=O)N(C)C[C@@H]2OCc3ccccc3-c3c(n(C)c4ccccc34)C(=O)N([C@H](C)CO)C[C@@H]2C)cc1	.	.	.	25[16.7 µM]	.	.
CCC[C@H](CN[C@@H](CNC)[C@H](C)CC)NCCc1cc(C(F)(F)F)cc(C(F)(F)F)c1	58	97*	-23	-19	.	-17
COc1ccc(CN(C)C[C@@H]2Oc3c(NC(=O)c4cnccn4)cccc3C(=O)N([C@@H](C)CO)C[C@H]2C)cc1	.	2	.	.	.	.
CC(C)C(=O)Nc1ccc2c(c1)C(=O)N(C)[C@@H]1CC[C@H](CC(=O)NCc3ccccc3F)O[C@@H]1CO2	.	6	.	-10[16.7 µM]	.	.
CC1CCCC(C)N1CCCNC(=O)c1ccc2c(c1)NC(=O)c1ccccc1S2 (stereo not drawn)	17	-19	-1	?	5	15
CC(=O)C(C(C)=O)c1c(Cl)c(O)c(O)c2c(C(=O)c3ccccc3)coc12	89*	.	12	.	.	8
COc1cccc(-c2ccc(C3[C@@H]4CN(C(=O)C5CC5)C[C@H]3N4)cc2)c1 (stereo partly drawn)	.	80*!	.	.	.	.
COC(=O)C[C@@H]1CC[C@@H]2[C@H](COc3ccc(NC(=O)C4CCOCC4)cc3C(=O)N2C)O1	.	3	.	.	.	.
COc1ccc(-c2cnc3c(c2)C(=O)N([C@@H](C)CO)C[C@H](C)[C@@H](CN(C)C(=O)NC2CCCC2)O3)cc1	.	-3	.	20[16.7 µM]	.	.
COc1ccc2c3c(n(C)c2c1)[C@H](CO)N(C(=O)c1ccncc1)CC31CN(C(C)=O)C1	.	-8	.	.	.	.
Cn1c(SCc2ccccc2)nccc1=O	4	4	3	-14	-8	1
Cc1cccc(CN2CCN(CC(=O)NCCCN3CCN(c4ccc(F)cc4)CC3)C2=O)c1	67	.	-1	59*	5	7
COc1cccc(-c2ccc3c(c2)[C@H]2[C@H](CCN2C(=O)NC2CCCCC2)[C@H](CO)N3C)c1	.	66*	.	42[16.7 µM]	.	.
CCCCOc1ccc(Br)cc1CSC(=N)N	92*	31	13	0	-6	1
SMILES	Shn3 3UTR inh	PAX8 inh HTS	Glyco luc inh	HIV Env fusion	NSD2 inh	LMP1 NFkB inh
CN(C)C(=O)C[C@@H]1C[C@@H]2c3cc(NS(=O)(=O)c4ccc(F)cc4)ccc3O[C@@H]2[C@@H](CO)O1	.	-2	.	70*[16.7 µM]	.	.
C[C@H]1CN([C@@H](C)CO)C(=O)c2cc(C#CC3CC3)cnc2O[C@H]1CN(C)C(=O)c1ccccc1	.	.	.	15[16.7 µM]	.	.
CC(C)(C)OC(=O)N[C@@H](Cc1ccccc1)c1nnc(S(=O)(=O)Cc2ccccc2)o1	.	14	.	47	.	.
COc1ccc(S(=O)(=O)Nc2ccc3c(c2)C(=O)N([C@@H](C)CO)C[C@H](C)[C@@H](CN(C)C(=O)Nc2ccc(F)cc2)O3)cc1	.	14	.	13[16.7 µM]	.	.
COCC(=O)Nc1ccc2c(c1)OC[C@@H](C)N(CC1CCCCC1)C[C@H](C)[C@@H](OC)CN(C)C2=O	.	13	.	.	.	.
Cc1noc(C)c1S(=O)(=O)Nc1ccc2c(c1)C(=O)N([C@@H](C)CO)C[C@@H](C)[C@@H](CN(C)Cc1ccc(-c3ccccc3)cc1)O2	.	.	.	-10[16.7 µM]	.	.
C[C@@H]1CN([C@@H](C)CO)C(=O)c2cc(NC(=O)Nc3ccc(F)cc3)ccc2O[C@@H](C)CCCCO[C@@H]1CN(C)Cc1ccc(C(F)(F)F)cc1	.	80*	.	28[16.7 µM]	.	.
C=CCN([C@@H](CC(C)C)C(=O)OC)S(=O)(=O)N(CC=C)[C@@H](CC(C)C)C(=O)OC	27	4	-6	81*	.	8
Cc1ccc(C(=O)NCCc2ccncc2)cc1	-55	.	-2	-125	0	-14
Cc1ccc(C(=O)OCC(=O)Nc2c(C)n(C)n(-c3ccccc3)c2=O)cc1[N+](=O)[O-]	4	-9	2	3	-2	-5
COc1ccc(NC(=O)Cn2nnc(C(=O)NCCc3ccccc3)c2N)c(OC)c1	-20	-7	0	-1	-6	4
O=C(Nc1ccc(N2CCOCC2)cc1)c1cn2ccccc2n1	2	.	-13	.	-1	55*
C/C=C/c1ccc([C@@H]2[C@@H](CN(C)C(=O)CN(C)C)N(C(C)=O)[C@H]2CO)cc1	.	-12	.	.	.	.
C[C@@H]1CN([C@H](C)CO)C(=O)c2cc(NC(=O)CCN3CCOCC3)ccc2O[C@@H]1CN(C)Cc1ccc(-c2ccccc2)cc1	.	18	.	-2[16.7 µM]	.	.
